Screen size: about 52,000 compounds; about 4,300 (8.3%) were called active. For the sample, actives were picked, then their nearest neighbours and some compounds at random. Values without a mark were called inactive. No stated cut-off is given here; in the data, active means survival mostly below about 52% (no sharp cut-off); inactive means mostly above about 56%.

This experiment has as its system DeltatarO mutant. In words: growth inhibition of S. aureus wild type versus tarO mutant, primary screen, teichoic acid synthesis inhibitors, RN4220, OD600 (AID 463173). As to conditions: OD600, 18 h, active compounds read low, screened at 18.75 µg/mL (by protocol).
`COc1cc(C2c3c(oc4ccccc4c3=O)C(=O)N2c2nnc(C(C)C)s2)cc(OC)c1OC` (stereo not given): the survival is 63%.

Turning to `COc1ccc(NC(=O)c2ccco2)cc1NC(=O)COc1cc(C)ccc1C(C)C`, the survival is 63%.

For the compound `O=S(=O)(c1ccc2nc(Nc3ccc(Br)cc3F)ccc2c1)N1CCCC1`, the survival is 117%.

As to `COCCNC(=O)CSc1c2c(nc3cc(Cl)ccc13)CCCC2`, the survival was 71%.

With `COC(=O)c1ccccc1NC(=O)NCCc1c(C)nn(C)c1C`, the survival is 86%.

As for `CCCCOc1ccc(CSCCN=C(N)N)cc1`, the survival was 1% (active).

As to `COc1ccc(NC(=O)c2c(NC(=O)c3cccc(C)c3)sc3c2CCC3)cc1`, the survival is 64%.

As for `COc1ccc(C(=O)Nc2nnc(SCc3cc(=O)n4cccc(C)c4n3)s2)cc1`, the survival was 72%.

For the compound `Cc1ccc2c(c1)-c1onc(C(=O)N(C)c3ccc(F)cc3)c1CO2`, the survival is 65%.

As for `CCn1c(=O)cc(SCC(=O)NCc2ccc(OC)cc2OC)c2ccccc21`, the survival is 66%.

For `CC1OC(Nc2ccc(OC(F)(F)F)cc2)C(O)C(O)C1O` (stereo not given), the survival is 84%.

With `COc1ccc(CNC(=O)CN2C(=O)COc3ccccc32)c(OC)c1`, the survival was 89%.

For `COc1ccccc1NC(=O)CSc1nnc2c(n1)[nH]c1ccccc12`, the survival is 77%.

Turning to `Cc1ccc2c(=O)cc(C(=O)N(Cc3ccc(C(C)(C)C)cc3)C3CCS(=O)(=O)C3)oc2c1` (stereo not given), the survival is 35% (active).

In the case of `Cc1nnc2c(N3CCN(c4ccccc4F)CC3)nc3ccc(C(=O)c4ccccc4)cc3n12`, the survival is 93%.

As for `Cc1ccc(-n2cc(C(=O)Oc3cccc(C)c3)c3ccccc3c2=O)cc1`, the survival was 69%.

Turning to `Cc1ccccc1C(=O)Nc1cccc(C(=O)OCc2cc(=O)n3c(C)csc3n2)c1`, the survival was 87%.

Consider `Cc1ccc(C)c(-c2ccc(=O)n(Cc3ccc(F)cc3Cl)n2)c1`, for which the survival is 32% (active).

With `Cc1ccc(CNC(=O)Cn2c(=O)ccc3cc(S(=O)(=O)N4CCC(C)CC4)ccc32)cc1`, the survival was 37% (active).

Turning to `CCOc1ccc(C(=O)N2CCC(c3nc(-c4ccc(S(=O)(=O)N5CCCC5)cc4)no3)CC2)cc1`, the survival was 92%.

Turning to `CCOC(=O)c1ccc(NC(=O)CCc2c(C)nc3c(c(C)nn3C)c2C)cc1`, the survival is 93%.

On to `Cc1ccc(NC(=O)CCn2nc(C)c3c(C)n(-c4ccccc4)nc3c2=O)cc1Cl`, for which the survival is 117%.

Turning to `Cc1ccc(-c2nc3nc(C)cc(Nc4ccccc4O)n3n2)cc1`, the survival is 75%.

For `CCCCSCc1ccc(C(=O)O)o1`, the survival was 77%.

Turning to `CC(C)c1ccc(NC(=O)CN2C(=O)CCc3cc(S(=O)(=O)N4CCOCC4)ccc32)cc1`, the survival was 87%.

With `O=C1CCC(=O)N1c1ccccc1`, the survival is 98%.

Consider `CC(C)OCCCNc1ncnc2sc3c(c12)CCCC3`, for which the survival is 42% (active).

Regarding `CC1=C(c2ccc(C)c(C)c2)S(=O)(=O)N=C1N1CCC(C(=O)NCc2ccccc2C)CC1`, the survival was 76%.

Take `O=C(/C=C/c1ccccc1)Nc1ccccc1N1CCN(c2ccccc2)CC1`: the survival was 106%.

Consider `Cc1cccc(C(=O)Nc2nc(-c3nnn(-c4cc(C)ccc4C)c3C)ns2)c1`, for which the survival is 94%.

`COCCCNC(=O)Cn1c(=O)nc(-c2ccccc2)c2ccccc21`: the survival is 78%.

Take `CCOC(=O)C1=C(CN2CCN(c3cccc(OC)c3)CC2)NC(=O)NC1c1ccc(OC)cc1` (stereo not given): the survival is 88%.

Turning to `Cc1ccc(C)c(NC(=O)c2ccc(CN3CC(=O)N4CCCCC4C3=O)cc2)c1` (stereo not given), the survival is 54%.

`Cc1ccc(Cn2nnc3c(=O)[nH]c(C4CCN(C(=O)Cc5ccccc5F)CC4)nc32)cc1`: the survival is 69%.

As to `Cc1cc2ncn(CCC(=O)Nc3ccccc3F)c2cc1C`, the survival is 103%.

For `CCS(=O)(=O)c1ccccc1C(=O)N1CCN(c2nc3ccccc3s2)CC1`, the survival was 55%.

Consider `O=C(NCc1ccco1)c1ccc2c(c1)N(Cc1ccc(F)cc1)C(=O)c1ccccc1S2=O` (stereo not given), for which the survival was 76%.

As to `Oc1cccc(C(Nc2ccccn2)c2ccc3cccnc3c2O)c1Cl` (stereo not given), the survival is 26% (active).

`CCOC(=O)Cn1c(=O)c2c(nc(N3CCOCC3)n2Cc2ccccc2)n(C)c1=O`: the survival is 43% (active).

For `COc1ccc(-c2c(C)c3cc(OC(=O)N4CCOCC4)ccc3oc2=O)cc1`, the survival was 79%.

For the compound `O=C(CSc1nnc(Cc2ccccc2)o1)N(c1ccccc1)c1ccccc1`, the survival is 78%.

With `Cc1nnc2c3ccccc3nc(N3CCN(c4cccc(Cl)c4)CC3)n12`, the survival is 92%.

As to `COc1ccc(N2CCN(C(=O)c3ccc4c(c3)N(Cc3cc(C)ccc3C)C(=O)c3ccccc3S4=O)CC2)cc1` (stereo not given), the survival was 85%.

Turning to `COc1ccc(CNC(=O)C2CCN(C(=O)c3ccc(-n4ccc5ccccc54)s3)CC2)cc1`, the survival was 90%.

Turning to `O=C(NCCc1ccccc1)c1ccc2c(c1)N(Cc1ccccc1)C(=O)c1ccccc1S2=O` (stereo not given), the survival is 70%.

As for `COc1cc(OC)c(NC(=O)N2CCN3CCCCC3C2)cc1Cl` (stereo not given), the survival is 75%.

Regarding `Cc1ccc(S(=O)(=O)N(CC(=O)NCCc2ccc(Cl)cc2)c2ccccc2C)cc1`, the survival was 49% (active).

Regarding `COc1ccccc1N1CCN(c2ncc3c(n2)CCN(Cc2ccccc2F)C3)CC1`, the survival was 89%.

For `COc1ccc(NC(=O)COCc2cc(-c3ccco3)on2)cc1Cl`, the survival is 112%.

Turning to `COc1ccc(NC(=O)CSc2nc3c(oc4ccccc43)c(=O)n2-c2ccccc2)cc1OC`, the survival was 63%.

Turning to `CCOC(=O)CN1C(C(=O)c2ccccc2)=C(OC(=O)C(C)(C)C)c2ccccc2S1(=O)=O`, the survival is 58%.

On to `COc1ccccc1NC(=O)CCn1cnc2ccccc2c1=O`, for which the survival is 92%.

On to `CCCc1cnc2c(c1SCC(=O)NCc1ccc(C)cc1)c(=O)n(C)c(=O)n2C`, for which the survival was -4% (active).

For `COc1cc(NC(=O)CSc2nc3nc(C)c(Cc4ccccc4)c(C)n3n2)cc(OC)c1OC`, the survival was 80%.

Take `CN(C)S(=O)(=O)N(CC(=O)NCCSc1ccc(Cl)cc1)c1ccccc1`: the survival was 50%.

Turning to `CCOc1ccc(NC(=O)C2CCN(S(=O)(=O)c3ccc4c(c3)oc(=O)n4C)CC2)cc1`, the survival was 91%.

For `N=c1n(CC(N)=O)c2ccccc2n1Cc1ccccc1Cl`, the survival was 99%.

On to `O=C(NCCc1ccc(Cl)cc1)c1ccc2c(c1)N(Cc1c(F)cccc1Cl)C(=O)CS2`, for which the survival was 44% (active).

As to `O=C(CSc1cn(CC(=O)N2CCCCC2)c2ccccc12)NCc1ccccc1`, the survival was 87%.

Turning to `CCC(=O)N(Cc1cc(=O)[nH]c2ccccc12)C1CCCCC1`, the survival was 69%.

With `COc1cc(C2c3c(-c4cc(C)ccc4O)n[nH]c3C(=O)N2CCCO)ccc1OCCC(C)C` (stereo not given), the survival was 58%.

As to `CC(C)NC(=O)C1CCN(Cc2ccccc2Cl)CC1`, the survival was 92%.

As for `O=C(Cc1ccccc1)N(Cc1cccnc1)c1nc2ccc(F)cc2s1`, the survival is 86%.

Take `Cc1cccc(-n2nnc(-c3nc(-c4cccs4)no3)c2N)c1`: the survival is 87%.

Regarding `CCCn1c(SCc2nc(-c3ccccc3C)no2)nnc1-c1ccc(Cl)cc1`, the survival is 47%.

As for `Cc1noc2ncnc(N3CCN(c4cccc(C(F)(F)F)c4)CC3)c12`, the survival is 71%.

Consider `COc1c(C)cc(NS(=O)(=O)c2ccc3c(c2)OCCO3)cc1C`, for which the survival was 72%.

On to `COC(=O)c1ccccc1NC(=O)CSc1c2c(nc3ccc(Cl)cc13)CCCC2`, for which the survival is 86%.

Regarding `CCOc1ccc(OCC)c(NC(=O)c2cnc(SC)nc2-c2ccccc2)c1`, the survival was 32% (active).

For the compound `COc1ccc(CNC(=O)CCCn2c(=O)c3cccn3c3ccc(F)cc32)cc1OC`, the survival was 53%.

Consider `Cc1nn(C(C)(C)C)c(OC(=O)C(C)(C)C)c1Sc1ccccc1`, for which the survival is -10% (active).

As for `CCCCN(C)CC(O)Cn1cc(/C=C/C(=O)c2ccc(OCC)cc2)c2ccccc21` (stereo not given), the survival is 6% (active).

On to `Cc1nc(N2CCOCC2)c2c(C(=O)N3CCN(c4ccc(Cl)cc4)CC3)c(C)oc2n1`, for which the survival is 92%.

Regarding `Cc1ccc(Nc2c(-c3ccc(C)s3)nc3ncccn23)cc1`, the survival is 9% (active).

As for `CCc1c(C)nc2nncn2c1NCc1ccccc1`, the survival is 85%.

`COc1ccc(CNC(=O)c2ccc3nc(-c4ccc(F)cc4)c(-c4ccc(F)cc4)nc3c2)cc1`: the survival was 78%.

`CC(=O)N1CCOc2cc(S(=O)(=O)NCc3ccccc3Cl)c(C)cc21`: the survival was 85%.

For `COc1cccc(CNC(=O)CCCn2ncn3c(cc4occc43)c2=O)c1OC`, the survival is 119%.

On to `COC(=O)c1c(NC(=O)CS(=O)(=O)c2ccc(C)cc2)sc2c1CCCC2`, for which the survival was -4% (active).

`O=c1c(S(=O)(=O)c2ccccc2)cn(Cc2cccc(F)c2)c2cc(N3CCOCC3)c(F)cc12`: the survival was 78%.

Consider `CCOC(=O)c1cnc2c(C)cccc2c1Nc1ccc(OC(C)C)cc1`, for which the survival was 2% (active).

Turning to `Cc1ccc(NC(=O)C2CCC(CNS(=O)(=O)c3cccc4nsnc34)CC2)c(C)c1` (stereo not given), the survival is 95%.

On to `Cc1ccc(C)c(NC(=O)c2nnn(CC(=O)Nc3cccc(C)c3C)c2N)c1`, for which the survival was 98%.

For `COc1ccc(C(=O)OCc2cc(=O)n3nc(C4CC4)sc3n2)cc1OC`, the survival is 91%.

As to `C=CCn1c(SC)nc2c1c(=O)[nH]c(=O)n2C`, the survival was 94%.

Source of the values: PubChem BioAssay AID463173 (ICCB-Longwood Screening Facility, Harvard Medical School, 2010).
